Source: PubChem
D1 PAM = Potentiators of Human D1 Dopamine Receptor: qHTS; AID 504651, 2011; HEK293 TREx D1 cells, calcium flux, dopamine EC20 potentiation; D(1A) dopamine receptor (Homo sapiens), P21728; 360,000 compounds, 0.036% hits; potentiation, % at 10 µM; in the data active = potentiation above about 30%; note: 0% is about no effect
Target sequence (P21728 whole entry, looked up): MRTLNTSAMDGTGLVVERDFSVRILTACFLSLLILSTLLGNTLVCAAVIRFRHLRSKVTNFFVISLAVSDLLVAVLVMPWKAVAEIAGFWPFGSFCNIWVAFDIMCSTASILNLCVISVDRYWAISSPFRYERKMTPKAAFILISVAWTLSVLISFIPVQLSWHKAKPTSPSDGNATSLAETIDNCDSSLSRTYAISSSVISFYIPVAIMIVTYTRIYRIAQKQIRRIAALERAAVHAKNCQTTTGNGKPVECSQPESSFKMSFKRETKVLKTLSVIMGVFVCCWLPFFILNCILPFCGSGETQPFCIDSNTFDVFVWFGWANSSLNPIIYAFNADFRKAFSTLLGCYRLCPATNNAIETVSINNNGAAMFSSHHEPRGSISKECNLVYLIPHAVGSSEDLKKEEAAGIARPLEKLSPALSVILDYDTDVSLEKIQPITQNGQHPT
D1 antag = Antagonist of Human D 1 Dopamine Receptor: qHTS. activity change, negative = inhibition, % at 10 µM. D(1A) dopamine receptor (Homo sapiens), P21728. 360,000 compounds, 3.2% hits. HEK293 TREx D1 cells, calcium flux, dopamine EC80; active compounds read low; in the data active = activity change below about -30%; note: % is set by controls: 0 for no effect and ±100 for the full control effect
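Using tetracycline-induced force-coupled D1 Hek293 cells and a calcium dye, signals were followed for 180 s after compound, then for 180 s after EC80 dopamine, to detect inhibitors.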
DRD3 agonist = qHTS of D3 Dopamine Receptor Agonist: qHTS; 410,000 compounds, 0.58% hits; D3R DiscoveRx beta-arrestin cells, luminescence, 90 min; max activation, %; AID 652048, 2013; D(3) dopamine receptor (Homo sapiens), P35462; in the data active = max activation above about 30%; note: 0% is about no effect
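Agonist mode: compounds and dopamine controls were applied to plated cells for 90 min at 37 degrees C after an overnight attachment at 1500 cells/well. Luminescent read-out followed 30 - 60 minutes at room temperature with DiscoveRx detection reagent.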
D1 ag = Allosteric Agonists of the Human D1 Dopamine Receptor: qHTS; D(1A) dopamine receptor (Homo sapiens), P21728; HEK293 T-REx D1 cells, calcium flux, agonist mode; activation, % at 2 µM; 360,000 compounds, 1% hits; in the data active = activation above about 30%; note: 0% is about no effect
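Inducible HEK293 T-REx D1 cells, force-coupled to calcium signalling, were plated at 4000 cells/well with tetracycline and held overnight at 30 C. After no-wash calcium dye loading, compound-evoked calcium rise over 180 s flagged agonists.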
D3 antag = qHTS of D3 Dopamine Receptor Antagonist: qHTS | max response, negative = inhibition, % | D(3) dopamine receptor (Homo sapiens), P35462 | AID 652054, 2013 | 360,000 compounds, 2.5% hits | D3R cells, DiscoveRx beta-arrestin luminescence, antagonist mode; active compounds read low; in the data active = max response below about -50%; inconclusive = no clear call, values can overlap the other calls; note: % is set by controls: 0 for no effect and ±100 for the full control effect
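Cells plated overnight at 1500 cells/well, then exposed to library compounds with dopamine controls for 90 minutes at 37 degrees C. DiscoveRx reagent added for 30–60 minutes at room temperature; luminescence read, quantitative HTS format.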
* marks the source's active call; other numbers are inactive results; ? = inconclusive; / = no result shown. Rows were chosen to be rich in hits. Some 6.1% of all compounds tested hit in one or more screens of this group.

SMILES	D1 PAM	D1 antag	DRD3 agonist	D1 ag	D3 antag
O=C1CCc2ccc(OCCCCN3CCN(c4cccc(Cl)c4Cl)CC3)cc2N1	/	-44*	/	/	/
O=C(NCC1CCCO1)c1ccc(S(=O)(=O)N2CCC(c3nc4ccc(Cl)cc4[nH]3)CC2)cc1 (stereo unspecified)	-7	-2	-6	-1	-62*
Cc1ccc(C)c(NC(=S)NCC(c2ccccc2)N(C)C)c1 (stereo unspecified)	3	-5	-39	11	-60*
COc1ccc(OC)c(NC(=O)CSc2ncc3c(n2)-c2ccccc2N(C)S3(=O)=O)c1	3	-2	3	1	/
CCCn1c(Oc2ccccc2)nc2c1c(=O)n(C)c(=O)n2C	-4	-39*	2	-1	-16
COC(=O)c1sccc1NC(=O)Nc1ccc(C)cc1	-4	-13	55*	1	-2
COc1ccc(C(C[N+](=O)[O-])C2(c3ccc(OC)c(OC)c3)C(=O)c3ccccc3C2=O)cc1 (stereo unspecified)	13	-2	-19	4	-82*
COc1ccc(NC(=O)NC2CCCc3ccccc32)cc1OC (stereo unspecified)	-4	-22	2	1	-4
O=C(c1ccc(CS(=O)c2ccccc2Cl)o1)N1CCN(c2ccccn2)CC1 (stereo unspecified)	-4	-36*	-4	3	4
CCCn1c(CCNc2nc(-c3cccc(Br)c3)cs2)nc2ccccc21	/	/	33*	/	35
CN(C)c1ccc(NC(=O)CN2CCN(CC(=O)Nc3ccc(Br)cc3)CC2)cc1	-4	10	7	0	/
CC(C)(C)C(=O)NC(n1cnc2c(N3CCOCC3)ncnc21)C(Cl)(Cl)Cl (stereo unspecified)	-5	-34*	-6	0	-10
Cc1c(NS(=O)(=O)N2CCCC2)c(=O)n(-c2ccccc2)n1C	-6	-52*	-4	1	-27
O=C1CC(=C(c2ccccc2)c2ccccc2)C(=O)N1CCCCN1CCN(c2cccc(Cl)c2)CC1	-4	-12	23	1	-52*
CCCCCCSc1ccc([C@H]2N[C@@](Cc3ccccc3)(C(=O)OC)[C@H]3C(=O)N(CC)C(=O)[C@@H]23)cc1	-2	-3	1	13	3
CCCSc1nnc(NC(=O)c2nc(SC)ncc2Cl)s1	-4	-36*	-2	0	-19
CC(=O)N1CCCc2cc(S(=O)(=O)N(C)CC(=O)Nc3ccc(C(C)C)cc3)ccc21	-4	-11	10	7	/
CS(=O)(=O)N1CCCCC1c1cc(C(=O)NCc2ccc(F)cc2)no1 (stereo unspecified)	/	/	-13	/	-88*
Oc1ccccc1CN1CCC(C(O)(c2ccccc2)c2ccccc2)CC1	-13	5	-4	7	0
Cc1ccc(-c2nc(CNC(=O)NC3CCCCC3)c(C)o2)cc1	-1	-3	8	7	/
O=C(CSc1nc2ccccc2c(=O)n1-c1ccc(F)c(Cl)c1)Nc1cccc(S(=O)(=O)N2CCOCC2)c1	-3	-11	-5	5	?
COc1ccc(OC)c(/C=C/c2nc3ccccc3[nH]c2=O)c1	-1	-2	22	62*	6
C[N+]1(CCn2ccc3ccccc32)CCCCC1	1	-2	-2	0	10
Cc1ccc(SCc2cc(=O)[nH]c(Nc3nc(C)c4cccc(C)c4n3)n2)cc1	-5	5	-7	2	-84*
O=C(CC(c1ccccc1)c1ccccc1)Nc1ccc(Cl)cn1	-3	-6	-10	8	-11
SMILES	D1 PAM	D1 antag	DRD3 agonist	D1 ag	D3 antag
CCOC(=O)C1CCN(c2nc3ccccc3nc2C(C#N)C(=O)NCCc2ccccc2)CC1 (stereo unspecified)	-1	-30*	/	0	/
CCOC(=O)C(Cc1ccc(O)cc1)NC(=O)CCc1c[nH]c2ccccc12 (stereo unspecified)	-3	-16	4	37*	1
CCC(C)NCCOc1ccc(C(C)(C)c2ccccc2)cc1 (stereo unspecified)	3	-3	-16	72*	?
CCOC(=O)c1c(NC(=O)CSc2nnc(C)c(=O)[nH]2)sc2c1CCCC2	-2	1	-6	1	3
COc1ccc(/C=C\c2onc(C)c2S(=O)(=O)N2CCC(C(=O)Nc3ccc(C)cc3C)CC2)cc1	3	-6	4	5	/
C/C(CCC(C)C)=N\Nc1ccc(S(N)(=O)=O)cc1[N+](=O)[O-]	-2	-24	-8	1	-58*
CCCSc1ncc(Cl)c(C(=O)N(Cc2ccc(N(C)C)cc2)C2CCS(=O)(=O)C2)n1 (stereo unspecified)	0	11	5	2	/
CCCC1CCc2c(sc(NC(=O)c3cccs3)c2C(N)=O)C1 (stereo unspecified)	4	3	20	1	-94*
O=C(O)c1cccc(NC2=C(Cl)C(=O)c3ccccc3C2=O)c1	-10	-1	-29	1	-90*
CC(C)C[C@H]1CN=C(Nc2ccccc2)N1CC1CCC(C(C)(C)C)CC1 (stereo partly specified)	3	21	-52	70*	-12
CCCCn1c(N)c(N(C)C(=O)CCCn2c(=O)oc3ccccc32)c(=O)[nH]c1=O	/	/	-5	/	0
CN(Cc1ccc(F)cc1)S(=O)(=O)c1nnc(NC(=O)c2ccc(F)cc2)s1	-1	-19	14	21	/
Cc1ccc(OC(=O)c2ccc(Br)o2)cc1	4	-48*	2	102*	-4
Cc1ccccc1Cn1c(CN2CCC(C(=O)NCCN(C)C)CC2)cc2ccccc21	-3	-8	-26	45*	/
CCCC(=O)N1CC(=O)Nc2ccc(C)cc2C1c1ccc(F)cc1 (stereo unspecified)	-7	-88*	-4	-1	-8
Cc1ccc(S(=O)(=O)N2CCOCC2)cc1NC(=O)CNCc1ccc(Cl)cc1Cl	/	/	0	/	7
CC(C)(S)C(=O)N[C@@H](CS)C(=O)O	/	/	6	/	/
O=C(COC(=O)c1ccccc1NCCO)NCCC1=CCCCC1	-2	-25	-15	1	-64*
Cc1cc(C)cc(NC(=O)Cn2c3ncccc3c(=O)n2-c2ccc(C)c(C)c2)c1	2	14	7	3	/
CC(CN1CCCC1)OC(=O)c1ccc(Cl)cc1Cl (stereo unspecified)	-2	3	-20	4	-80*
COc1ccc(/C=C\C(=O)CC(O)(c2ccccc2)C(F)(F)F)cc1 (stereo unspecified)	4	-1	-12	4	-70*
CCOc1ccc(CCNC(=O)c2ccc3c(c2)c(C)c(C)n3Cc2ccccc2)cc1OCC	3	11	3	1	/
COc1ccccc1C(=O)NNC(=S)Nc1ccccc1	-3	-31*	2	5	?
